The values below come from PubChem BioAssay (Tox21).

Values joined by “and” are separate entries in the source; they are usually repeats but may differ in a detail not shown here. Equal entries are not always repeated. Records with an inconclusive call do not appear. A call without a number means that no potency is given here. Some compounds were tested as several samples or in several runs, with calls that do not always agree. Active and inactive are the calls of the source. Calls follow the shape of the dose curve; as a rule, active = well fitted inhibition curve with a large enough effect in the repeat runs; inconclusive = weak or mixed curves; inactive = flat fitted curve, though single readings scatter.

Chain of Luciferin 4-monooxygenase (Photinus pyralis) (P08659 whole entry, looked up): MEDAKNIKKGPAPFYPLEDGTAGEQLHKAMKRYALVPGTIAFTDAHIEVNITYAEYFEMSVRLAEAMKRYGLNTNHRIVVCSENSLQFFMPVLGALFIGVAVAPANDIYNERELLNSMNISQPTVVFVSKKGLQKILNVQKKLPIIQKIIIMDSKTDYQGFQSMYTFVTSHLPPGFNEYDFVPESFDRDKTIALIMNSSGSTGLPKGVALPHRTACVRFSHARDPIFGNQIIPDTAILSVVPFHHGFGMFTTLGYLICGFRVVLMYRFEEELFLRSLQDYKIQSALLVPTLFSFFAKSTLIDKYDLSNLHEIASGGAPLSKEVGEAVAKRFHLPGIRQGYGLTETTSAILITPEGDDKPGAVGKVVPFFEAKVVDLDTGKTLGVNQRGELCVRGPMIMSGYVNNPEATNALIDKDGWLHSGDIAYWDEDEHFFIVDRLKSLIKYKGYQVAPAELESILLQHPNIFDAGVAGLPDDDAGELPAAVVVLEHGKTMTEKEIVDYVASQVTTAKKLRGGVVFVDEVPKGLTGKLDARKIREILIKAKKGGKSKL

In the assay the target is Luciferin 4-monooxygenase (Photinus pyralis) (UniProt P08659). The assay is described as follows: qHTS assay to identify small molecule inhibitors of firefly luciferase (AID 1224835). Also: nearly all actives have a fitted effect of over 25% in size. The conditions noted are these: purified P. pyralis luciferase, luminescence inhibition; series mostly up to 115 µM; activity change, negative = inhibition: at the top concentration. An excerpt:
U.S. Tox21 Program National Center for Advancing Translational Sciences [NCATS] NIH Chemical Genomics Center [NCGC] U.S. Environmental Protection Agency [EPA] National Institutes of Environmental Health Sciences [NIEHS] National Toxicology Program [NTP] U.S. Food and Drug Administration [FDA] Tox21 Assay Overview: Firefly (Photinus pyralis) luciferase is one of the most commonly used transcriptional reporters. Firefly luciferase reporter-gene assays are generally considered one of the most sensitive assay types (Wood, 1995; Wood, 1998). However, it was initially observed, in 1991, by Thompson et al., that compounds that resemble the substrates of firefly luciferase (FLuc) can act as competitive inhibitors of the enzyme, and that these compounds, upon interaction with luciferase in the cell, can actually stabilize the protein and increase its half-life. Previous profiling work by other groups to determine the prevalence of compounds that affect FLuc enzymatic activity (PubChem AID 411) identified that ~3% of the MLSMR library (then at ~72K) inhibited FLuc. […] Thus the Tox21 10K library is profiled for activity against FLuc using a biochemical assay of purified FLuc and KM concentrations of FLuc substrates (D-luciferin and ATP).
These assay plates were then treated with 23nL of compound or DMSO using a Kalypsys pin tool, which allows for delivery of a 6-point interplate titration of each compound to the assay plate (quantitative HTS.) 1 uL of firefly luciferase mix (containing 50 mM Tris acetate, pH 7.6, 0.04 uM P. pyralis luciferase, 0.01% Tween, 0.05% BSA and dH2O) was then delivered by FRD to each well. Luciferase activity was then measured using a ViewLux CCD imager.
Background: In qHTS, concentration-response curves come from the screen itself.
Turning to `CCC[CH2][Sn]([Cl])([Cl])[Cl]`, the Potency result is “inactive”. As for `O=S(=O)(c1ccc(Cl)cc1)c1cc(Cl)c(Cl)cc1Cl`, the Potency result was “inactive”. Still for that read-out and setting: the entry for `O=Cc1cccc(Oc2ccccc2)c1` is “inactive”; for `CC1OC(C)OC(C)O1` (stereo not given) it is “inactive”. Same read-out and setting: with `CCCCOC(=O)c1ccccc1C(=O)OCCCC` the entry was “inactive”; with `C[C@]12CC[C@H]3[C@@H](CC[C@@]45O[C@@H]4C(O)=C(C#N)C[C@]35C)[C@@H]1CC[C@@H]2O`, “inactive”; with `Nc1c(Cl)c(Cl)nc(C(=O)O)c1Cl`, “inactive”.

Consider `CCOP(OCC)OCC`, for which the Potency entry was “inactive”. For the compound `COc1ccc2c3c1O[C@H]1[C@@H](O)C=C[C@H]4[C@@H](C2)N(C)CC[C@@]341`, the Potency result was “inactive”. As to `CCCCCOC(=O)c1ccccc1C(=O)OCCCCC`, the Potency result is “inactive”. The same measure, in the same setting: the entry for `Nc1ccc(Cc2ccc(N)cc2)cc1` is “inactive”. For the compound `CC1C=[C-]C=C1.[C-]#[O+].[C-]#[O+].[C-]#[O+].[Mn]`, the Potency entry was “inactive”. The same measure, in the same setting: the entry for `Clc1cccc(Cl)c1Cl` is “inactive”; for `ClCc1cccnc1` it is “inactive”; for `ClCCBr` it is “inactive”. As for `Cc1[nH]c(=O)n(C(C)(C)C)c(=O)c1Cl`, the Potency result is “inactive”.

On to `O=c1ccc(=O)[nH][nH]1`, for which the Potency entry was “inactive”. Still for that read-out and setting: the entry for `CCc1cccc(C)c1N(C(=O)CCl)C(C)COC` (stereo not given) is “inactive”; for `C=CC(N)=O` it is “inactive”; for `CCN(CC)c1ccccc1` it is “inactive”. Consider `Nc1ccccc1C(=O)O`, for which the Potency entry is “inactive”. `O=c1[nH]c2ccccc2c(=O)o1`: the “activity change, negative = inhibition” value is -6.85% (inactive). For the compound `OC(O)C(Cl)(Cl)Cl`, the Potency entry was “inactive”. The same measure, in the same setting: with `CCCCN(CCCC)SN(C)C(=O)Oc1cccc2c1OC(C)(C)C2` the entry was “inactive”; with `Oc1ccccc1Cl`, “inactive”. In the case of `O=NN1CCCC1`, the Potency was 83.4 µM (active) and inactive. Take `CCOP(=S)(OCC)Oc1cnc2ccccc2n1`: the “activity change, negative = inhibition” value was -13.5% (inactive). As for `CC(C)=C[C@@H]1[C@@H](C(=O)OCc2coc(Cc3ccccc3)c2)C1(C)C`, the Potency entry was “inactive”.

As to `c1cc2c3c(cccc3c1)CC2`, the Potency result is “inactive”. In the case of `CN=C=S`, the Potency entry is “inactive”. `O=NN1CCCCCCC1`: the Potency entry is “inactive”. As for `CC(Br)C(=O)O` (stereo not given), the Potency entry is “inactive”. On the same count and under the same terms, the entry for `CC(C#N)CCC#N` (stereo not given) is “inactive”. For `Cn1cc(-c2ccccc2)c(=O)c(-c2cccc(C(F)(F)F)c2)c1`, the “activity change, negative = inhibition” value was -2.04% (inactive). For the compound `CCNc1nc(NC(C)(C)C)nc(SC)n1`, the Potency result was “inactive”. As to `CNC(=O)Oc1ccccc1OC(C)C`, the Potency result was “inactive”. Take `O=c1n(Cl)c(=O)n(Cl)c(=O)n1Cl`: the Potency entry is “inactive”. Regarding `CC(C)OC(=O)Nc1cccc(Cl)c1`, the Potency is 31.3 µM (active) and 35.6 µM (active). On the same count and under the same terms, the entry for `CCN(CC)CCO` is “inactive”; for `CCC12COCN1COC2` it is “inactive”.
